According to publication PMC13494018:

B1: design_608_fd41b8f9-4da9-4c78-93ec-aaa316ed4933_161_dldesign_0_cycle1_af2pred (protein)
chain: ITEEQKKVAEKLVERAEEVGKKAIEAGYPELGKKVLELAKETRKALEVSAEEAAKKAAELAQLKAEAEFEIKK
B2: design_607_777643b9-bd23-49d1-80ae-2b1434974efa_2342_dldesign_0_cycle1_af2pred (protein)
chain: SEAQKEGKAFSAMMKTASEKGKELSKKTGTPLAEMAKIVQDIADAYAKGPEEIKKVAKTPEAKELATAAYDTYEKTYKA
B3: design_607_777643b9-bd23-49d1-80ae-2b1434974efa_1959_dldesign_0_cycle1_af2pred (protein)
chain: MEKAEEYLEEAKKALEKAEEYIAKAAADPANRAAYAAKAAQYAQEARILADGLELVDPSMKPEAEELRERARELIKKLAAVL
B4: design_607_777643b9-bd23-49d1-80ae-2b1434974efa_2143_dldesign_0_cycle1_af2pred (protein)
chain: GMEEEEKRREELKKKAEELIKKAHEAYENSAEASVTNKEAAEIYREAAKLYKKAAEAYRSGEKVEEGEKYEEEAKAKEKEAKALLEK
B5: design_607_777643b9-bd23-49d1-80ae-2b1434974efa_1995_dldesign_0_cycle1_af2pred (protein)
chain: EKEKELKEEVKEAGKRAEERVSRRAAKATNQQQKEATKALADNAIASIRKLAEEKGKETGKEEEFKKLAEEAEKKISAIVEAV
B6: design_607_777643b9-bd23-49d1-80ae-2b1434974efa_2448_dldesign_0_cycle1_af2pred (protein)
chain: SAEEEAKKLLEEAKKLAEEAGKSKDPEEAEKLAREAIKLAEKAAKLGLKEEASKVAHLARENLAEAQYRYRKEKK
B7: design_607_777643b9-bd23-49d1-80ae-2b1434974efa_2300_dldesign_0_cycle1_af2pred (protein)
chain: GKKEEAKKYAEEAKKKIKELAKKAEKSTDEEEVKKLAEKARELAKKAIEYAKKELTPEEAAKVAKELSEAAHEAHEAAAIGLFNIRKK
B8: design_607_777643b9-bd23-49d1-80ae-2b1434974efa_2270_dldesign_0_cycle1_af2pred (protein)
chain: AAADATVDAAIAKLRALGKEYPEGADAFNQLADNLKKAAAKAKTPEAKIAAAKKAMATAEHILKTTKEAEERAKKRKEEEEK
B9: design_607_777643b9-bd23-49d1-80ae-2b1434974efa_2203_dldesign_0_cycle1_af2pred (protein)
chain: SAVEKEKEELKKEVEEAKKEAEKVIAGGTLEEGAKVADKAYQLAAEAASLGPEAEDIEKEAREVARRLREYGKERRA
B10: design_607_777643b9-bd23-49d1-80ae-2b1434974efa_1377_dldesign_0_cycle1_af2pred (protein)
chain: AEVAALVKKASEAMGEARFNANAAEKIPEEAEEYAKKAEEAIKAFRDALAQIRALAAEASPETLAAADRAEARLKELEKKVKEALKK
B11: design_607_777643b9-bd23-49d1-80ae-2b1434974efa_2258_dldesign_0_cycle1_af2pred (protein)
chain: AAVEEAKAALKKRYEKALKLAKEASEELYKEVVEKYKEYVAAAEAAKDPAEKVAALTAGNAFMYELIAEARSEIERKKEE
B12: design_608_fd41b8f9-4da9-4c78-93ec-aaa316ed4933_3_dldesign_0_cycle1_af2pred (protein)
chain: GMEEESKAYKEALDKLSELGKEAEKAAKKGNEEVRKKLLKLKEEAEKKLDEGFEKGKEAAKEAKKFIEEKLKEVKKLLKELE
B13: design_607_777643b9-bd23-49d1-80ae-2b1434974efa_2486_dldesign_0_cycle1_af2pred (protein)
chain: AAEKEAAKAEAAKLVEEAADAAVEKGAEGVEAIIKELEKAAKAASPEARVYYEKAIRTAKSLAEDVKELEN
B14: design_607_777643b9-bd23-49d1-80ae-2b1434974efa_2234_dldesign_0_cycle1_af2pred (protein)
chain: SAAVKAAAEKAIAAFEAVAKKAKKAAEEGAKPEEVEKLRKELEKARKAGKEVAKKAAADPELVKKLSNAAFEAYEAIAEAAFAA
B15: design_607_777643b9-bd23-49d1-80ae-2b1434974efa_1448_dldesign_0_cycle1_af2pred (protein)
chain: AAAEEARKAAITAAADTLAEADGDVYLAANELAKKVGPEAGKAILEKAKAARKEALAAIKEDPAAGAALAKRKGEEILKEAKELIEKA
B16: design_607_777643b9-bd23-49d1-80ae-2b1434974efa_1467_dldesign_0_cycle1_af2pred (protein)
chain: AEERAKKVIKEAEELRKEAIALAEKYKENPEVRKLAVEAAHYALLAISAAKAGVKFLPYAEEYLKKAKELYEKGKALAEALEKEKEEK
B17: design_607_777643b9-bd23-49d1-80ae-2b1434974efa_1383_dldesign_0_cycle1_af2pred (protein)
chain: DGEEFLKKLKERGELIKKKYPVAAEEITKITDEAVKVAQKGIEDPEKFEEYKKEATDLLHKAREIGAEKEVEAKL
B18: design_607_777643b9-bd23-49d1-80ae-2b1434974efa_2248_dldesign_0_cycle1_af2pred (protein)
chain: AAAEAAAKAKEAAKKAAAIAKEGIAKQEKAAKEGDAEKVREIAKEVRTKLAAEAKATPEGAKAYAAAAHDVYEAAAEYSQEAKKAK
B19: design_607_777643b9-bd23-49d1-80ae-2b1434974efa_1990_dldesign_0_cycle1_af2pred (protein)
chain: MKEIIKLESESLRKLVRVAREVAEADPSLKPLAEEAILAAADNPEEGAKKVEELAKASLKVEGGEEYAKKLKEVAEKLKEVEEIYK
B20: design_607_777643b9-bd23-49d1-80ae-2b1434974efa_2236_dldesign_0_cycle1_af2pred (protein)
chain: EAKKYAEKAEKLAKEAEESTDDYEKAKKYAEEARKYAKKAVAYAKANPEDKEAKELAKKAIEAAHKAQEALAEAKAN
B21: design_607_777643b9-bd23-49d1-80ae-2b1434974efa_1871_dldesign_0_cycle1_af2pred (protein)
chain: DMKEEAKKVAKEAKEVAKKVYELDPAKGSELSAKIHEAEALVKHPKFAEEGLKELKETLKKAKELLKKLE
B22: design_607_777643b9-bd23-49d1-80ae-2b1434974efa_2469_dldesign_0_cycle1_af2pred (protein)
chain: KKITMEEQETLVNSSDDAAYYDVINTPEAAEKAKEAKATRDSLVAKWKAEDPEGGEKLKKVADHIYENSYKISKRILEEKKE
B23: design_607_777643b9-bd23-49d1-80ae-2b1434974efa_1902_dldesign_0_cycle1_af2pred (protein)
chain: DVEKVAKEAIEKLEEYGKRVPELAPEAKKAIERVKRRKEEGEKNPKFAPASIEAIKDTAENLKKKAEKLEKA
B24: design_607_777643b9-bd23-49d1-80ae-2b1434974efa_2358_dldesign_0_cycle1_af2pred (protein)
chain: MEEEAKRILEEAEKKAKEAEAIAKSGKNTKEAEKLAREALKLVKENAPIIPKEEALKAAKKALEVLFEATEAAN
B25: design_607_777643b9-bd23-49d1-80ae-2b1434974efa_1601_dldesign_0_cycle1_af2pred (protein)
chain: ASEEVKKQAEASSAAYREAKKVAKYVKANAADPKAAEIAKKANALIEEAMTGDAETAEKKTKEIAKLAKE
B26: design_607_777643b9-bd23-49d1-80ae-2b1434974efa_1839_dldesign_0_cycle1_af2pred (protein)
chain: GMEAGKKALAEADKAGAAAIAAAKAGDVKAASAAAGEAYFYLAEAYVEFGPEADEEIKAKRQALLDALKKATAEAAA
B27: design_607_777643b9-bd23-49d1-80ae-2b1434974efa_2272_dldesign_0_cycle1_af2pred (protein)
chain: NTQKAADKFSEAVRNLREAAKLGGEEVKEMAEKAILAAADDPEKGVEQAEKLLKYVKENVSEEVAKLVEEALKNFKEMAKLLN
B28: design_607_777643b9-bd23-49d1-80ae-2b1434974efa_1699_dldesign_0_cycle1_af2pred (protein)
chain: SEKVEEVAKKEAEKIKEVAKKYGIEEEGKKAVERLKKKAEEAKKWKKPEIGAESVKTYGEGALKSVEILGKKKAA
B29: design_607_777643b9-bd23-49d1-80ae-2b1434974efa_1562_dldesign_0_cycle1_af2pred (protein)
chain: GKELLEKIKKLSEEAVFATADDPEKGKEKLEEAKKLVKEAEKLPEAPKAKEALEKAEKVSKSIIEDIEKAK
B30: design_608_fd41b8f9-4da9-4c78-93ec-aaa316ed4933_71_dldesign_0_cycle1_af2pred (protein)
chain: AKEEKEKEIEKLKKKAERLAERAKKVAEEAEKAGFEEVAKKIKEKAKELEKAAESMKEDYEKGKKEASEKAGELSEVMAEAKYLLAKK
B31: design_607_777643b9-bd23-49d1-80ae-2b1434974efa_1637_dldesign_0_cycle1_af2pred (protein)
chain: MEKDEALVERAFEAGGELFEKYPEGSKIASAMIRAATIARKDPEAGLEYLRERGLELGEEVAEEATERFRKILEEL
B32: design_608_fd41b8f9-4da9-4c78-93ec-aaa316ed4933_199_dldesign_0_cycle1_af2pred (protein)
chain: AEEYRKKAKELAEKAKKYVEKLKADPENAEEYYKKAVEYIHKLYELAAEAESEGHPEVAKEIRELARKIGEEAKKAYEEVKA
B33: design_607_777643b9-bd23-49d1-80ae-2b1434974efa_1272_dldesign_0_cycle1_af2pred (protein)
chain: EEAFKEAGEKALEYAEKVLKLAKKEPEVLEKAEKGLELLKKGIETGDKDLLVKARSYFLQVASYASPEVAEVAEKAAEYIDEAYILLS
B34: design_608_fd41b8f9-4da9-4c78-93ec-aaa316ed4933_178_dldesign_0_cycle1_af2pred (protein)
chain: AATEEANKALLEAKEAIVDAYNEKYKLDPEEGKKLRKELLKKLAEAYASENAAEKLKEIKKEAKKLAEEYEKKN
B35: design_607_777643b9-bd23-49d1-80ae-2b1434974efa_1961_dldesign_0_cycle1_af2pred (protein)
chain: SEEEAKKKAEKAAEEAKKLAKEGAKFPEKAEELTEKAKEIAKELAKAGFPKLGSEAAAAAHEAQAEANLKKR
B36: design_607_777643b9-bd23-49d1-80ae-2b1434974efa_2023_dldesign_0_cycle1_af2pred (protein)
chain: SAEAAAVKAEVDALTAAAVAATPEEAAKLGSQAAALAYEAAAEYASLSAREKDPEKAAEYKALADALREAARAARDRVAAAIAAKLA
B37: design_607_777643b9-bd23-49d1-80ae-2b1434974efa_2298_dldesign_0_cycle1_af2pred (protein)
chain: VTPEELAEAAKKKDELLDAAFAALQAAKTVEEVEAVAKEFLAKAEELGKDPRYAAAAESFKKILTRMKEAAVKAIK
B38: design_607_777643b9-bd23-49d1-80ae-2b1434974efa_1681_dldesign_0_cycle1_af2pred (protein)
chain: HMTPEQIAAAKATAAAAAALAANAATTTQAQITAVMDAAAAAMPEFADTFATLRATMLANYADKAGVAKGLAAVARMLAASAKAAE

What follows are binders tested against VTCN1, Q7Z7D3.
Sequence of VTCN1, Q7Z7D3 (Q7Z7D3 whole entry): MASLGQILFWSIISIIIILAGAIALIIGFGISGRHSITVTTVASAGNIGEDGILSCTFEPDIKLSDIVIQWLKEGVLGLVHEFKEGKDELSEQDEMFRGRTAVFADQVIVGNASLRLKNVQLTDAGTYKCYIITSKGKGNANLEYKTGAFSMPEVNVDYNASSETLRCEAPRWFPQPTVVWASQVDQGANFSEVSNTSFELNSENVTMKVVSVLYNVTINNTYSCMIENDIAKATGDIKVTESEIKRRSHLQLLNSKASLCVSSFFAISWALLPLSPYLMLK

Binding in a display sort, inactive:
B1 not found
B2 not found
B3 not found
B4 not found
B5 not found
B6 not found
B7 not found
B8 not found
B9 not found
B10 not found
B11 not found
B12 not found
B13 not found
B14 not found
B15 not found
B16 not found
B17 not found
B18 not found
B19 not found
B20 not found
B21 not found
B22 not found
B23 not found
B24 not found
B25 not found
B26 not found
B27 not found
B28 not found
B29 not found
B30 not found
B31 not found
B32 not found
B33 not found
B34 not found
B35 not found
B36 not found
B37 not found
B38 not found
